A selection: hits, their analogues and other compounds. The true share with any hit is near 2.1%.
ERAP1 inh: blocks human ERAP1 aminopeptidase activity | inhibition, % at 10.7 µM | recombinant ERAP1, Leu-AMC fluorescence, 60 min | 340,000 compounds, 0.15% hits | Q9NZ08;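 active means mean replicate inhibition of at least 30%, or all replicates individually reaching that 30% level; inactive means mean below 30% and not every replicate reaching it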
Target sequence (Q9NZ08 whole entry, looked up): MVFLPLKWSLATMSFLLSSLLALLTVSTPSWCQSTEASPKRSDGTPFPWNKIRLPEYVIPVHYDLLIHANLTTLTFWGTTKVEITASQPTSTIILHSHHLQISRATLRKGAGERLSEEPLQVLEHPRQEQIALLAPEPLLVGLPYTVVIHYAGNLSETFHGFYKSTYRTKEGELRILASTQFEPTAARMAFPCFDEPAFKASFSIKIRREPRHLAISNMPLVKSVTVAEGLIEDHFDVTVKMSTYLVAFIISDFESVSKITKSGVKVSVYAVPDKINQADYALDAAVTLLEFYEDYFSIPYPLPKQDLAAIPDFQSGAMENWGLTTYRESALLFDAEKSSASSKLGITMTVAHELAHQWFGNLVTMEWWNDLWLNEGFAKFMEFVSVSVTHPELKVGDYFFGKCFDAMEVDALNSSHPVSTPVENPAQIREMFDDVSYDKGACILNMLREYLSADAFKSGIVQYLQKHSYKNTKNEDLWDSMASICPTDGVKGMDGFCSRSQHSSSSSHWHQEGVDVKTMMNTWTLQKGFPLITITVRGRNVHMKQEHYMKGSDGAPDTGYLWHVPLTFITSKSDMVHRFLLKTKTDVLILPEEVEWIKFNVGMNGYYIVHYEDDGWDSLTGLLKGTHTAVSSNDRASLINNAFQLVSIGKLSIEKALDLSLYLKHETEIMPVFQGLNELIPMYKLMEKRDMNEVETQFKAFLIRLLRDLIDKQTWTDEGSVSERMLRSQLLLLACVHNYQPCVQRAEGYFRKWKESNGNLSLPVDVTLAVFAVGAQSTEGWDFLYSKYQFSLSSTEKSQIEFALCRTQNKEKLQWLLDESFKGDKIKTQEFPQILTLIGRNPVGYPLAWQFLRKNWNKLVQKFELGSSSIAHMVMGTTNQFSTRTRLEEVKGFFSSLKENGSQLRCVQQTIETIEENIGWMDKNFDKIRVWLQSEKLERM
F508del corr: CFTR F508del correction in bronchial cells. 350,000 compounds, 0.36% hits. CFBE cells, YFP halide quenching; stimulated with forskolin plus potentiator P3; % fluorescence drop versus neutral controls. activity (quench increase), % at 7.58 µM;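 active means mean added fluorescence quench of at least 8% versus neutral control, with both replicates also reaching 8%; inconclusive means only one of the mean or replicate conditions met; inactive means mean below 8% and not both replicates reaching 8%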;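 further: cells transiently co-express mutant CFTR-F508del with the halide-sensitive YFP; corrector assay measuring rescue of mutant channel to the surface after 24 h compound exposure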
Ecoli rRNA inh: inhibitors of bacterial rRNA selective over humanized ribosomes; E. coli WT GFP vs humanized-ribosome RFP mutants, fluorescence, 24 h; active compounds read low; DMSO median 0, no signal -100; GFP signal change (wild-type ribosome), % (concentration not given with the values); AID 720706; 350,000 compounds, 1.6% hits;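 active means significant combined selectivity score with lowered wild-type GFP, culture density cut under 30%, mutant RFP and density less affected; inactive means any of these conditions unmet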
ARNT TACC3 PPI: disruptors of human ARNT/TACC3 interaction | Q9Y6A5 | AlphaScreen His-ARNT PAS-B/GST-TACC3 binding, luminescence; TACC3 fragment carries E629A point mutation | inhibition, % at 9.99 µM | 390,000 compounds, 0.66% hits;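 active means mean inhibition of replicates at least 50% and at least half of replicates each reaching 50%; inconclusive means half or more replicates reach 50% but mean below 50%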
PvdQ acylase: P. aeruginosa PvdQ acylase inhibition | purified PvdQ acylase, fluorescence plate reader | inhibition, % at 10 µM | 340,000 compounds, 0.063% hits; in the data active means inhibition above about 30%, passing the limit was not always enough; inconclusive means no clear call, values can overlap the other calls
AID977621: growth inhibition of wild-type GFP E. coli, dose response, H69 mutant RFP, cherry-pick; shares compounds with Ecoli rRNA inh; E. coli wild-type GFP strain growth, fluorescence, 24 h; activity change, negative = inhibition at 50 µM; 1,900 tested, under 10 active; AID 977621;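 active means Wild-type ribosome reporter drop at least double the humanized mutant ribosome reporter drop, growth loss under a set limit; inconclusive means no clear call, values can overlap the other calls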;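 further: wild-type GFP and H69 mutant RFP strains grown together 50/50 in each well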
AID977628: growth of wild-type and h24-humanized E. coli strains – h24 mutant RFP vs wild-type GFP, cherry-pick, dose response; shares compounds with Ecoli rRNA inh; E. coli WT GFP strain growth, fluorescence, 24 h; activity change, negative = inhibition at 50 µM; 1,900 tested, under 10 active; AID 977628;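 active means compound lowering the normal-ribosome reporter at least twice as much as the humanized-ribosome reporter, growth loss under a set limit; inconclusive means no clear call, values can overlap the other calls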;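 further: wild-type GFP and h24 humanized RFP strains co-cultured 1 to 1 per well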
Each line names hits and unclear results; the compound was inactive in the other large screens (follow-up assays come after a bar, where shown).

c1cc2cc(-c3c(-c4ccc5c(c4)OCO5)noc3-c3ccsc3)ccc2[nH]1	Ecoli rRNA inh -13 (no result: ARNT TACC3 PPI) | AID977621 inactive | AID977628 inactive
Cc1ccc(-n2cc(-c3ccccc3)c3c(N4CCN(C)CC4)ncnc32)cc1	none
COc1ccc(C(=O)CSc2nc3ccccc3n2CC(=O)c2ccccc2)cc1	Ecoli rRNA inh -28 | AID977621 inactive | AID977628 inactive
N#CC1CN(C(c2ccccc2)c2ccccc2)C1	none (no result: ARNT TACC3 PPI)
O=C(NCc1ccccc1)C(=O)Nc1nc(C23CC4CC(CC(C4)C2)C3)cs1	none (no result: ARNT TACC3 PPI)
Cc1ccc(S(=O)(=O)Nc2ccc3c(c2)C(=O)N([C@@H](C)CO)C[C@@H](C)[C@H](CN(C)C(=O)c2ccccc2)OCCCC[C@@H](C)O3)cc1	Ecoli rRNA inh -23 (no result: PvdQ acylase) | AID977621 inactive | AID977628 inactive
O=[N+]([O-])c1cccc(COc2ccc(CN3CCOCC3)cc2)c1	Ecoli rRNA inh -17 | AID977621 inactive | AID977628 inactive
CN1C(=O)c2cc(NC(=O)Nc3cccc(Cl)c3)ccc2OC[C@H]2O[C@@H](CC(=O)NCCc3ccncc3)CC[C@H]21	none (no result: PvdQ acylase)
COc1ccc(C(=O)c2c(C)oc3ccc(O)cc23)cc1	Ecoli rRNA inh -21.6 | AID977621 inactive
CC(CCc1ccccc1)NC(=O)CCC1CCCC1 (stereo not given)	Ecoli rRNA inh -21 (no result: F508del corr, ARNT TACC3 PPI, PvdQ acylase) | AID977621 inactive | AID977628 inactive
COc1ccc(-c2nc(C3CCCCC3)no2)cc1OC	Ecoli rRNA inh -19 | AID977621 inactive | AID977628 inactive
COc1ccc(N2CCN(C(=O)c3ccc(C)cc3)CC2)c([N+](=O)[O-])c1	none (no result: ERAP1 inh, F508del corr, Ecoli rRNA inh)
COc1ccc(C(=O)n2cnc3ccccc32)cc1[N+](=O)[O-]	Ecoli rRNA inh -27 | AID977621 inactive | AID977628 inactive
O=c1c2ccccc2nc(SCc2ccccc2)n1CC1CCCO1 (stereo not given)	Ecoli rRNA inh -21.5 | AID977621 inactive | AID977628 inactive
Cc1cccc(-c2ccc([C@@H]3[C@@H](CO)N4CCCCN(S(=O)(=O)c5ccccc5C)C[C@H]34)cc2)c1	none (no result: PvdQ acylase) | AID977621 inactive | AID977628 inactive
COC(=O)C1=C(C)N(Cc2ccc(C(F)(F)F)cc2)C(=NCc2ccc(C(F)(F)F)cc2)NC1c1ccc(F)cc1 (stereo not given)	none (no result: ARNT TACC3 PPI, PvdQ acylase)
CCCCNC(=O)C[C@@H]1C[C@@]2(C(=O)OC)CCCCC=C2N(Cc2ccccc2)C1=O	Ecoli rRNA inh -22 (no result: ERAP1 inh, ARNT TACC3 PPI, PvdQ acylase) | AID977621 inactive
CC(C)CC#Cc1ccc([C@H]2[C@@H](CO)N3CCCCN(S(=O)(=O)Cc4ccccc4)C[C@H]23)cc1	Ecoli rRNA inh -21 (no result: PvdQ acylase) | AID977628 inconclusive
CCCC(=O)Nc1ccc2c(c1)C(=O)N(C)C[C@H](OC)[C@@H](C)CN(Cc1ccncc1)[C@@H](C)CO2	none (no result: ERAP1 inh, ARNT TACC3 PPI, PvdQ acylase)
CCCCN(Cc1cc2cc(OC)ccc2[nH]c1=O)S(=O)(=O)c1ccc(C)cc1	none
CCCCOc1ccc(NC(=O)CSc2cccc3cccnc23)cc1	none
COc1ccc(C#Cc2ccc([C@@H]3[C@@H](CO)N4CCCCN(C(=O)Nc5ccccc5F)C[C@H]34)cc2)cc1	Ecoli rRNA inh -35 (no result: PvdQ acylase) | AID977621 inactive | AID977628 inconclusive
CCC(=O)N1C[C@H](C)[C@@H](OC)CN(C)C(=O)c2cc(NC(=O)c3ccccc3)ccc2OC[C@@H]1C	none (no result: PvdQ acylase)
O=C(NCCc1ccccc1)C(=O)NCC1OCCN1S(=O)(=O)c1ccc2c(c1)OCCO2 (stereo not given)	none
Cc1ccccc1OCc1nc2ccccc2n1C	Ecoli rRNA inh -27 | AID977628 inactive
CCNC(=O)C[C@H]1CC[C@@H]2[C@@H](COc3ccc(NC(=O)c4ccc(C(F)(F)F)cc4)cc3C(=O)N2C)O1	none (no result: PvdQ acylase)

Screens as filed in PubChem BioAssay.
